Data taken from PubChem BioAssay.
Activity calls are given as the source filed them.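 How the source made its calls, unless noted: active means visually confirmed hit in the image check and inhibition above 20%; inconclusive means visually confirmed hit but inhibition not above 20%; inactive means no visual hit in the image check.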

Assays:
[1] = inhibitors of TNFa-induced NFkB p65 translocation, primary screen, imaging, HUVEC, MLSMR starter and 10KST1 sets (AID 438;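 active means inhibition above 20% together with a positive visual image hit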;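 further: compound added about 3h40 before a 20 min TNFalpha stimulation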;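 on inhibition: signal is the nuclear over cytoplasmic p65 intensity ratio per well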); details: HUVEC TNFa-induced p65 nuclear translocation; cell count: measured here: nuclei count (cytotoxicity indicator), at 2.08 µM; inhibition: at 2 µM, stronger effect = higher value, 0% TNFa-plus-vehicle, 100% no-TNFa wells
[2] = inhibitors of mutant huntingtin aggregation, primary screen, imaging, exon1htt(103Q)mCFP cells, high-content imaging (AID 483;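 active means visual image review flags a hit and inhibition of aggregation exceeds 20%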;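 further: compound exposure lasted 3 days before fixation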;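 on nuclei count: percent of the per-plate median nuclei count of sample wells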); details: exon1htt(103Q)mCFP cell line, aggregate imaging, at 2 µM; inhibition of aggregation: stronger effect = higher value; nuclei count: measured here: cell count, toxicity
[3] = inhibitors of E-selectin induction by TNFa, primary screen, imaging, HUVEC, immunofluorescence, MLSMR starter and 10KST1 sets (AID 487); details: HUVEC TNFalpha-induced E-selectin immunofluorescence imaging, at 2 µM; inhibition: stronger effect = higher value; nuclei count: measured here: cell number, toxicity;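 on inhibition: signal is fraction of cell area covered by stained E-selectin grains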;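 on nuclei count: 100% = median nuclei count of all wells on the same plate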
[4] = target: Voltage-gated potassium channel subunit beta-2 (Rattus norvegicus) (UniProt P62483); assay: KvBeta enzyme negative modulators, primary screen, biochemical, NADPH fluorescence (AID 622;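 active means fluorescence slope higher than the sample average by over 3 SD, cut at about -0.22 in these data, passing the limit was not always enough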;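 further: slope of raw intensity against log time taken from 70 to 1610 s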); details: recombinant KvBeta, 4-cyanobenzaldehyde reduction, at 10 µM, stronger effect = higher value
Chain of Voltage-gated potassium channel subunit beta-2 (Rattus norvegicus) (P62483 whole entry, looked up): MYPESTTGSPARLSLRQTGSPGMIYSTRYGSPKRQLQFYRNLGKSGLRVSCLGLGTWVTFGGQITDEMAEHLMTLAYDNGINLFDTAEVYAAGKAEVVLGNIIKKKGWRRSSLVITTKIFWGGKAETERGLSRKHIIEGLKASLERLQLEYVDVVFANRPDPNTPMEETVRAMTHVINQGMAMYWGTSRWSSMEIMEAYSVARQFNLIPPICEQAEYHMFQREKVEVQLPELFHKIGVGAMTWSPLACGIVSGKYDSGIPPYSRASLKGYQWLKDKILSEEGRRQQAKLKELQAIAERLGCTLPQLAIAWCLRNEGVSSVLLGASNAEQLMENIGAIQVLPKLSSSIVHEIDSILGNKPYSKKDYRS

[5] = target: Voltage-gated potassium channel subunit beta-2 (Rattus norvegicus) (UniProt P62483); assay: KvBeta positive modulators, primary screen, biochemical, NADPH fluorescence (AID 623;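 active means NADPH fluorescence slope more negative than the mean of all samples by about 3 SD, 99.7% confidence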;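 further: fluorescence intensity change per second fitted from 20 to 320 s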); details: Recombinant KvBeta, NADPH fluorescence decrease slope, 10 min; at 10 µM; stronger effect = lower value
[6] = target: Alpha-2C adrenergic receptor (Homo sapiens) (UniProt P18825); assay: modulators of alpha2C/GIRK thallium flux, primary screen, cell-based, HEK293 alpha2C/GIRK1/2 (AID 624;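 active means fluorescence slope after compound addition differing from the mean of all screened samples at 99.7% confidence, in either direction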;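 further: slope of fluorescence ratio to pre-addition baseline per second over 15 to 24 s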); details: thallium flux BTC fluorescence, at 10 µM, actives lie on both sides
Chain of Alpha-2C adrenergic receptor (Homo sapiens) (P18825 whole entry, looked up): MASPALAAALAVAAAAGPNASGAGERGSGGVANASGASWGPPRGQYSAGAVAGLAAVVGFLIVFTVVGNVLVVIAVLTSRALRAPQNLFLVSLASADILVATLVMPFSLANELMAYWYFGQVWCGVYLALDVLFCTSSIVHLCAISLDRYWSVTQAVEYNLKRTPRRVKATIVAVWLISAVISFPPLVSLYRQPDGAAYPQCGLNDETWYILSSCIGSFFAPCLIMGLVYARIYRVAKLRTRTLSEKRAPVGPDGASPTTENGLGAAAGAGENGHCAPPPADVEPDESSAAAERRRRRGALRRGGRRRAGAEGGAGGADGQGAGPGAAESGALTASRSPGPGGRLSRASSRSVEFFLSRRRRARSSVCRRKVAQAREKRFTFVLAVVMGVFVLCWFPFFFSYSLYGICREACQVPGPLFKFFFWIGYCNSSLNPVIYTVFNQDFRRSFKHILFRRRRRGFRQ

[7] = inhibitors of Sendai virus-induced IRF3 signaling, primary screen, TLR/RLR signaling modifier project, cell-based, Sendai virus stimulus, luciferase, 10K MLSCN set (AID 602276;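 active means inhibition at or above 50% at 10 µM; inactive means inhibition below 50%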;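 further: firefly luciferase from ISG56 promoter only with Renilla not read in this screen; 0% = Sendai virus plus DMSO and 100% = medium plus DMSO without virus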); details: HEK293 RL24 IRF3 luciferase reporter, at 10 µM, stronger effect = higher value
[8] = inhibitors of poly I:C-induced TLR3 signaling, primary screen, cell-based, poly I:C stimulus, luciferase, 10K MLSCN set (AID 602277;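 active means inhibition of the reporter signal at or above 50%; inactive means inhibition below 50%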); details: HEK293-TLR3 RL24 IRF3 luciferase reporter, at 10 µM, stronger effect = higher value

| Compound | cell count [1] | inhibition [1] | inhibition of aggregation [2] | nuclei count [2] | inhibition [3] | nuclei count [3] | fluorescence slope [4] | NADPH fluorescence slope [5] | slope [6] | inhibition [7] | inhibition [8] |
| --- | --- | --- | --- | --- | --- | --- | --- | --- | --- | --- | --- |
| COc1ccccc1NC(=O)C1(C)Cc2ccccc2C(=O)O1 (stereo not drawn) | 640 | 12.4% (inactive) | -26.4% (inactive) | 119% | 46.9% (inactive) | 106% | -0.584 (inactive) | -3.4e-05 (inactive) | 0.00673 (inactive) | -6.71% (inactive) | -2.97% (inactive) |
| CCCc1cc(C(=O)Nc2sc(C)c(C)c2C(=O)OCC)no1 | 856 | 2.3% (inactive) | 2.1% (inactive) | 126% | -79.7% (inactive) | 114% | -0.229 (inactive) | -5.5e-06 (inactive) | 0.00716 (inactive) | 8.68% (inactive) | 31.8% (inactive) |
| Cc1ccc(OC(=O)CCC(=O)OCCCC(F)(F)C(F)(F)F)cc1 | 403 | -3% (inactive) | 4.9% (inactive) | 103% | 4.5% (inactive) | 92.5% | -0.382 (inactive) | -5.9e-05 (inactive) | 0.00733 (inactive) | 3.53% (inactive) | 21.1% (inactive) |
| CCOc1ccc2c(O)csc2c1 | 393 | 2% (inactive) | 7.4% (inactive) | 109% | 7.7% (inactive) | 103% | -0.371 (inactive) | -4.2e-05 (inactive) | 0.0033 (inactive) | 8.13% (inactive) | 10.6% (inactive) |
| Cc1nnc(SCCn2c(N3CCC(Cc4ccccc4)CC3)nc3c2c(=O)[nH]c(=O)n3C)s1 | 432 | -1.1% (inactive) | -91.9% (inactive) | 79.6% | -2.5% (inactive) | 104% | -0.54 (inactive) | 3.5e-06 (inactive) | 0.00468 (inactive) | 1.88% (inactive) | 20.9% (inactive) |
| COc1ccc(N(C(=O)c2ccco2)S(=O)(=O)c2cc(OC)ccc2OC)cc1 | 568 | 4.3% (inactive) | 7.3% (inactive) | 97.7% | 25.3% (inactive) | 93.2% | -0.343 (inactive) | 9.2e-06 (inactive) | 0.00421 (inactive) | 8.61% (inactive) | 20.5% (inactive) |
| CN(C)c1ccc(C(=O)OCC(=O)NC2CCCCC2)cc1 | 548 | -0.3% (inactive) | 4.3% (inactive) | 90.3% | -46.5% (inactive) | 110% | -0.475 (inactive) | -3.6e-05 (inactive) | 0.00547 (inactive) | 16.6% (inactive) | 10.9% (inactive) |
| CN1CCN(c2ncnc3c2cnn3-c2ccc(Cl)cc2)CC1 | 688 | -8.5% (inactive) | -0.6% (inactive) | 116% | -27.8% (inactive) | 122% | -0.591 (inactive) | 1.6e-05 (inactive) | 0.00771 (inactive) | 15.5% (inactive) | 6.85% (inactive) |
| OC(CN1CCCCC1)Cn1c(C(F)(F)F)nc2ccccc21 (stereo not drawn) | 730 | -17.7% (inactive) | 25.1% (inactive) | 122% | -98.5% (inactive) | 95.5% | -0.362 (inactive) | -7.1e-05 (inactive) | 0.00651 (inactive) | 12.8% (inactive) | 24.9% (inactive) |
| Cc1cc(C)cc(Nc2ncc3c(n2)CC(c2ccco2)CC3=O)c1 (stereo not drawn) | 465 | -18.3% (inactive) | -14.3% (inactive) | 106% | -88% (inactive) | 114% | -0.385 (inactive) | -3e-05 (inactive) | 0.00418 (inactive) | 14.2% (inactive) | -2.34% (inactive) |
| COc1ccccc1-n1c(SCC(=O)Nc2ccc3c(c2)OCO3)nc2c(c1=O)SCC2 | 324 | -4.6% (inactive) | -2.1% (inactive) | 94.7% | -54.1% (inactive) | 137% | -0.545 (inactive) | 4.8e-05 (inactive) | 0.00487 (inactive) | -5.47% (inactive) | 7.78% (inactive) |
| COc1ccccc1NC(=O)CSc1nnc(-c2ccncc2)o1 | 469 | 5.3% (inactive) | -7.5% (inactive) | 110% | -23.6% (inactive) | 117% | -0.506 (inactive) | 1.9e-05 (inactive) | 0.00395 (inactive) | -2.18% (inactive) | -9.84% (inactive) |
| N#CC1=C(N)OC2=C(CCC/C2=C/c2ccoc2)C1c1ccoc1 (stereo not drawn) | 413 | -5.2% (inactive) | -17.9% (inactive) | 113% | -137% (inactive) | 115% | -0.313 (inactive) | -5.7e-05 (inactive) | 0.00619 (inactive) | -7.37% (inactive) | -9.08% (inactive) |
| CN(C(=O)c1ccc(S(=O)(=O)NC2CCCC2)cc1)C1CCCCC1 | 685 | 2% (inactive) | -3.6% (inactive) | 103% | -141% (inactive) | 117% | -0.455 (inactive) | 1.5e-05 (inactive) | 0.0047 (inactive) | -13.3% (inactive) | -0.726% (inactive) |
| COc1ccc(N2CCN(C(=O)CCNS(=O)(=O)c3ccc(Br)s3)CC2)cc1 | 338 | 2.9% (inactive) | -0.1% (inactive) | 101% | -297% (inactive) | 108% | -0.423 (inactive) | -0.000118 (inactive) | 0.00529 (inactive) | 7.87% (inactive) | 12.4% (inactive) |
| COc1ccc2cc(CN(Cc3ccco3)C(c3nnnn3C3CCCCC3)C(C)C)c(=O)[nH]c2c1 (stereo not drawn) | 325 | 1.6% (inactive) | 2.5% (inactive) | 119% | -147% (inactive) | 125% | -0.451 (inactive) | 5.5e-07 (inactive) | 0.00859 (inactive) | 11.1% (inactive) | -3.61% (inactive) |
| COC(=O)Cn1c(=NC(=O)CSCC(=O)Nc2cc(C)on2)sc2ccccc21 | 610 | -6.9% (inactive) | 2.6% (inactive) | 112% | 1.2% (inactive) | 111% | -0.417 (inactive) | -6.3e-05 (inactive) | 0.00506 (inactive) | 11.1% (inactive) | 28.1% (inactive) |
| Cc1c(Cl)cccc1NC(=O)CCN1CCCCC1 | 329 | -1.3% (inactive) | -7.5% (inactive) | 112% | -67.3% (inactive) | 133% | -0.514 (inactive) | 3e-05 (inactive) | 0.00469 (inactive) | 17.5% (inactive) | 20% (inactive) |
| O=C(Nc1cc(C(F)(F)F)ccc1Cl)C1CCN(c2nnc(-n3cccc3)s2)CC1 | 329 | -2.9% (inactive) | 6.1% (inactive) | 84.2% | -114% (inactive) | 126% | -0.39 (inactive) | -5.6e-05 (inactive) | 0.00662 (inactive) | 17.2% (inactive) | 9.28% (inactive) |
| COc1ccc(S(=O)(=O)Cc2ccc(C(=O)N3CCN(Cc4ccccc4)CC3)o2)cc1 | 583 | -4.8% (inactive) | 21.6% (inactive) | 98.6% | -37.7% (inactive) | 121% | -0.588 (inactive) | -1.9e-05 (inactive) | 0.0068 (inactive) | -3.69% (inactive) | 28.9% (inactive) |
| CCc1nn(CC(=O)NCCCN2CCc3ccccc3C2)c(=O)c2cc3sccc3n12 | 811 | -6.4% (inactive) | 5.9% (inactive) | 138% | -64% (inactive) | 116% | -0.602 (inactive) | 9.3e-06 (inactive) | 0.00659 (inactive) | 2.67% (inactive) | 50.9% (active) |
| CC1CCc2nn(CC(=O)NCc3ccc(F)cc3)cc2C1 (stereo not drawn) | 919 | 1.2% (inactive) | -5.6% (inactive) | 112% | -72.4% (inactive) | 119% | -0.628 (inactive) | -3.4e-06 (inactive) | 0.00689 (inactive) | -0.348% (inactive) | 20.2% (inactive) |
| CCOC(=O)CSc1nn(C)c(=S)s1 | 723 | 0.6% (inactive) | -4.4% (inactive) | 108% | -19.1% (inactive) | 104% | -0.573 (inactive) | -1.7e-05 (inactive) | 0.00733 (inactive) | 3.99% (inactive) | 21.1% (inactive) |
| O=C(CCn1c(=O)oc2ccccc21)NCCN1CCOCC1 | 653 | -15.1% (inactive) | 2.6% (inactive) | 110% | -9.1% (inactive) | 99.8% | -0.58 (inactive) | -5.4e-05 (inactive) | 0.00667 (inactive) | -16.3% (inactive) | -13% (inactive) |
| O=C(CSc1nnc(SCc2ccc(Cl)cc2)s1)N1CCN(C(=O)c2ccco2)CC1 | 236 | 42.2% (active) | -21.7% (inactive) | 116% | -194% (inactive) | 152% | -0.519 (inactive) | -0.000144 (inactive) | 0.00593 (inactive) | -1.92% (inactive) | -7.44% (inactive) |
| COc1ccc(CCNc2oc(-c3ccccc3OC)nc2C#N)cc1 | 216 | -4.3% (inactive) | 4% (inactive) | 86.1% | -19.1% (inactive) | 88.6% | -0.413 (inactive) | 2.3e-05 (inactive) | 0.00318 (inactive) | -0.337% (inactive) | 12.4% (inactive) |
| CC(C)COC(=O)C1[C@H]2C(=O)N(Cc3cccs3)C[C@]23C=C[C@H]1O3 (stereo partly drawn) | 483 | 3.3% (inactive) | -2.4% (inactive) | 97.4% | -44.8% (inactive) | 127% | -0.393 (inactive) | -1.4e-05 (inactive) | 0.00385 (inactive) | 9.95% (inactive) | 32.4% (inactive) |
| CCn1c(SCC(=O)Nc2cc(C)on2)nc2sc3c(c2c1=O)CCCC3 | 470 | -16.6% (inactive) | 4% (inactive) | 118% | -26.9% (inactive) | 110% | -0.4 (inactive) | 1.4e-06 (inactive) | 0.00722 (inactive) | -5.69% (inactive) | 98.9% (active) |
